Assay results published in PubChem BioAssay AID1159580 (chemical genetic matrix, 2015).
Several values for one entry are separate records, joined by “and”; a condition that tells them apart may be missing. Identical values can stand only once. Screen size: about 5,500 compounds; about 2,000 (36%) were called active. Roughly 18% stayed inconclusive and do not appear here. Rule as the data show it: active = normalized growth mostly below about 0.91 (no sharp cut-off); inconclusive = no clear call, values can overlap the other calls; inactive = mostly above about 0.92. This is one part of the list.

Test: chemical genetic growth profiling, strain panel (AID 1159580);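 also: tested at 20 µM; growth read once vehicle control cultures reached saturation at 30 °C; 1 = growth at the plate median or of vehicle wells; lower values mean less growth of the strain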
Details: S. cerevisiae deletion strains, growth OD

Measured: normalized growth

NS(=O)(=O)c1cc2c(cc1Cl)NC=NS2(=O)=O
inactive: locus YAL013W, strain DEP1, hits give low values 1 | locus YAL021C, strain ccr4, hits give low values 0.984 | locus YAL026C, strain drs2, hits give low values 1.01 | locus YAL030W, strain snc1, hits give low values 1 | locus YAL040C, strain CLN3, hits give low values 1 | locus YBL061C, strain skt5, hits give low values 1 | locus YBR009C, strain hhf1, hits give low values 0.983 | locus YBR021W, strain FUR4, hits give low values 1 | locus YBR023C, strain chs3, hits give low values 1 | locus YBR171W, strain sec66, hits give low values 1 | locus YBR229C, strain ROT2, hits give low values 1 | locus YBR231C, strain swc5, hits give low values 0.973 | locus YBR279W, strain paf1, hits give low values 0.997 | locus YCL011C, strain gbp2, hits give low values 1 | locus YCL016C, strain dcc1, hits give low values 0.999 | locus YCL029C, strain bik1, hits give low values 0.997 | locus YCL061C, strain MRC1 (second series), hits give low values 1 | locus YCL061C, strain MRC1, hits give low values 1.01 | locus YCL069W, strain vba3, hits give low values 1.01 | locus YCR088W, strain abp1, hits give low values 0.995 | locus YDL005C, strain med2, hits give low values 0.997 | locus YDL035C, strain GPR1, hits give low values 1.02 | locus YDL040C, strain nat1, hits give low values 1 | locus YDL074C, strain BRE1, hits give low values 1.01 | locus YDL101C, strain DUN1, hits give low values 1.01 | locus YDL134C, strain PPH21, hits give low values 1 | locus YDL185W, strain tfp1, hits give low values 0.974 | locus YDL192W, strain arf1, hits give low values 1 | locus YDR001C, strain nth1, hits give low values 1.03 | locus YDR069C, strain doa4, hits give low values 1 | locus YDR101C, strain arx1, hits give low values 0.996 | locus YDR137W, strain rgp1, hits give low values 0.999 | locus YDR150W, strain NUM1, hits give low values 1.01 | locus YDR159W, strain sac3, hits give low values 1 | locus YDR162C, strain NBP2, hits give low values 1.02 | locus YDR195W, strain ref2 0.93 | locus YDR297W, strain sur2, hits give low values 1 | locus YDR318W, strain mcm21, hits give low values 1 | locus YDR334W, strain swr1, hits give low values 1 | locus YDR335W, strain msn5, hits give low values 1.02 | locus YDR388W, hits give low values 0.997 | locus YDR392W, strain spt3, hits give low values 1 | locus YDR502C, strain sam2, hits give low values 1.01 | locus YEL003W, strain gim4, hits give low values 0.99 | locus YEL037C, strain rad23, hits give low values 0.999 | locus YEL061C, strain CIN8 (second series), hits give low values 1.02 | locus YEL061C, strain CIN8, hits give low values 1 | locus YER002W, strain NOP16, hits give low values 0.975 | locus YER015W, strain faa2, hits give low values 1.01 | locus YER016W, strain bim1, hits give low values 1.01 | locus YER110C, hits give low values 0.986 | locus YER111C, strain swi4, hits give low values 0.99 | locus YER155C, strain BEM2 (second series), hits give low values 0.963 | locus YER155C, strain BEM2, hits give low values 1 | locus YER167W, strain BCK2, hits give low values 1.03 | locus YFR010W, strain ubp6, hits give low values 1.02 | locus YGL078C, strain dbp3, hits give low values 1 | locus YGL086W, strain mad1, hits give low values 1 | locus YGL167C, strain pmr1, hits give low values 0.993 | locus YGL173C, strain kem1, hits give low values 0.989 | locus YGL227W, strain vid30, hits give low values 0.988 | locus YGL240W, strain doc1, hits give low values 0.988 | locus YGL248W, strain PDE1, hits give low values 1.01 | locus YGL253W, strain hxk2, hits give low values 1.03 | locus YGR078C, strain PAC10, hits give low values 1.01 | locus YGR135W, strain pre9, hits give low values 0.998 | locus YGR229C, strain SMI1, hits give low values 1.02 | locus YGR252W, strain gcn5, hits give low values 1.02 | locus YHR013C, strain ard1, hits give low values 0.966 | locus YHR027C, strain rpn1, hits give low values 1 | locus YHR030C, strain SLT2, hits give low values 1.01 and 0.954 | locus YHR079C, strain IRE1 (second series), hits give low values 1 | locus YHR079C, strain IRE1, hits give low values 0.965 | locus YHR094C, strain hxt1, hits give low values 0.995 | locus YHR129C, strain ARP1, hits give low values 1 | locus YHR142W, strain chs7, hits give low values 1.02 | locus YHR200W, strain rpn10, hits give low values 0.993 | locus YIL066C, strain RNR3, hits give low values 1.02 | locus YIL073C, strain SPO22, hits give low values 1.03 | locus YIL125W, strain kgd1, hits give low values 1 | locus YIR030C, strain dcg1, hits give low values 0.99 | locus YJL092W, strain hpr5, hits give low values 1.01 | locus YJL095W, strain BCK1 (second series), hits give low values 1 | locus YJL095W, strain BCK1, hits give low values 1.02 and 0.975 | locus YJL115W, strain asf1, hits give low values 1.01 | locus YJL129C, strain trk1, hits give low values 1.02 | locus YJL134W, strain LCB3, hits give low values 1 | locus YJL154C, strain vps35, hits give low values 0.989 | locus YJL164C, strain tpk1, hits give low values 1 | locus YJL166W, strain qcr8, hits give low values 0.985 | locus YJL168C, strain set2, hits give low values 0.995 | locus YJL187C, strain SWE1 (second series), hits give low values 1.03 | locus YJL187C, strain SWE1, hits give low values 1.01 | locus YJR043C, strain POL32, hits give low values 0.996 | locus YJR066W, strain TOR1, hits give low values 0.973
